# Results reported in PubChem BioAssay (NCI).
# About 79,000 compounds went through this panel and 15% of them were active in at least one assay; those are over-represented in the sample as a whole. A number with no mark means an inactive call. The source made the active and inactive calls. Cut-off read from the data, not from the text of the source: active = growth inhibition above about 70%; inactive = the rest.
# Experiment: NCI Yeast Anticancer Drug Screen. Data for the mlh1 rad18 strain (AID 175)
# Conditions: S. cerevisiae mlh1 rad18 strain growth inhibition; at 50.0 µM; hits give high values
# How it was run: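 Yeast w/ defined DNA-repair lesions; compound exposure; growth vs vehicle controls → % inhibition.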
row,Compound,growth inhibition
1,CCOC(=O)CN(C)C#N,-2.15%
2,O=CNC1(c2ccccc2)CCCCC1,4.85%
3,Cc1nn(C(=O)c2ccncc2)c2c1C(c1ccccc1[N+](=O)[O-])SC(N)=N2 (stereo not given),18.9%
4,NC(=O)c1[nH]nc(C2OC(CO)C(O)C2O)c1O (stereo not given),8.75%
5,CC(C)c1ccc2c(c1)CCC1C(C)(C)[C@@H](O)CC[C@]21C (stereo not given in full),-22.3%
6,NC(=O)c1ccc[n+](-c2ccc([N+](=O)[O-])cc2[N+](=O)[O-])c1,63.4%
7,CCSC(=S)S(=O)(=O)c1ccc(C)cc1,92.3% (active)
8,NC(=O)c1ccc2c(c1)-c1nc-2nc2[n-]c(nc3nc(nc4[n-]c(n1)c1ccc(C(N)=O)cc41)-c1ccc(C(N)=O)cc1-3)c1ccc(C(N)=O)cc21.[Co+2],4.35%
9,Cc1cc(O)c2c(c1)C(=O)c1c(-c3ccc(O)c4c3C(=O)c3c(O)c(C)cc(O)c3C4=O)ccc(O)c1C2=O,-24.4%
10,CNC(=O)OCc1c(COC(=O)NC)c(C)n(-c2ccccc2)c1C,-24%
11,CCOC(=O)Nc1cc(Cl)c2nnn(C(=O)OCC)c2n1,97.6% (active)
12,C=C1N(c2cc(OC)c(OC)c(OC)c2)C(=O)OC12CCCCC2,1.4%
13,CCOC(=O)C(C(=O)OCC)C(=O)C(C)(C)C,18.9%
14,CN(C)c1ccc(/C=N\NC(=S)NCCCN2CCN(CCCNC(=S)N/N=C/c3ccc(N(C)C)cc3)CC2)cc1,27.2%
15,Cc1c(Cl)ccc([N+](=O)[O-])c1Cl,29.4%
16,CS(=O)(=O)OCCCCOS(=O)(=O)CF,-20%
17,O.O.[Cl][Pt+2][Cl].[NH-]CC1(C[NH-])CCCCC1,-30.1%
18,COc1ccc2c(c1)CCN1CCc3ccccc3CC21 (stereo not given),42.6%
19,CC12CCC[C@@](C)(C(=O)OC3OC(CO)C(O)C(O)C3O)[C@H]1CCC13CC4CC(OC4(CO)[C@H]1O)[C@@H]23 (stereo not given in full),-17.9%
20,O=C1CN(c2cccc(C(F)(F)F)c2)C(=O)CN1CCN1CC(=O)N(c2cccc(C(F)(F)F)c2)CC1=O,-5.2%

row,Compound,growth inhibition
1,CN(c1ccc(Br)cc1)c1nc(N)nc(N)c1N=O,-1.8%
2,CCOC(=O)C(NC(=O)OC(C)(C)C)C(=O)OCC,-27.4%
3,NC(=S)N/N=C/c1ccccc1S(=O)(=O)O,-4.7%
4,CNC(=O)c1ccccc1S(=O)Cc1ccc(Br)cc1 (stereo not given),-0.95%
5,OCC1OC(n2cnc3c(NCc4ccccc4)ncnc32)C(O)C1O (stereo not given),0.55%
6,Cn1c(-c2ccc(/C=N/N=C(N)N)cc2)c[n+]2ccccc12,32.5%
7,O=C(Cc1ccccc1)NC(=O)Nc1ccccc1,0.4%
8,O=c1[nH]c2c(Br)cccc2c2ccccc12,17.5%
9,Cc1c(Cl)cccc1NC(=O)Sc1ccc(C(C)(C)C)cc1,15.5%
10,O=C1c2ccccc2C(=O)c2c1nnn2-c1ccccc1,-2.15%
11,COC(=O)c1cc(C)c2c3ccccc3n(C)c2c1C(=O)OC,-13.5%
12,Oc1cccc(CCc2ccccn2)c1,-4.05%
13,O=C(c1ccccc1)c1cc[n+]([O-])cc1,12.7%
14,C#CCn1cnc2c1c(=O)n(C)c(=O)n2C,-10.7%
15,O=C(O)C(O)C(O)C(O)C(O)C(O)CO.[NH-]C1CCCCC1[NH-].[Pt+2] (stereo not given),-49.5%
16,CC(=O)/C=C1\N(C)c2ccccc2C1(C)C,-10.9%
17,COC(=O)c1c2cccccc-2c(C(=O)OC)c1N,42.6%
18,CC[N+](C)(CC)c1cccc(OC(=O)N2CCCCC2)c1,-16.9%
19,Cc1cc2c(=O)c(C(=O)O)c[nH]c2cc1-n1cccc1,33.2%
20,O=C1c2ccccc2C(=O)N1C/C(Cl)=C/Cl,-22.6%
